Screening data deposited in PubChem by several laboratories.
LRH-1 inv ag: inverse agonists of human LRH-1 (NR5A2) | O00482 | HEK293T StAR-luciferase reporter, LRH-1 transfected, 24 h | inhibition, % at 3.6 µM | hit rate 0.13% among 360,000 | AID 602396;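 active = inhibition above the mean inhibition of all tested compounds plus 3 SD, cut at about 73% in these data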
NCOA3 inh: inhibitors of human steroid receptor coactivator 3 (SRC3); HEK293 GAL4-SRC3 luciferase reporter, luminescence; hit rate 0.17% among 360,000; inhibition, % at 3.6 µM; AID 588352;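 active = inhibition above a per-campaign cutoff, the mean of all compounds plus 3 SD, cut at about 60% in these data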;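 note: higher means less SRC3-driven luciferase light from the GAL4 reporter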
SRC1 inh: inhibits human SRC1 coactivator. Q15788. HEK293 GAL4-SRC1 luciferase reporter, luminescence. inhibition, % at 3.6 µM. hit rate 0.12% among 360,000. AID 588354;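 active = inhibition above the campaign mean plus 3 SD, with each screening campaign given its own cutoff, cut at about 60% in these data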
Gli-Sufu block: Gli-Sufu pathway antagonism; inhibition, % at 5 µM; AID 588413; Sufu-KO-LIGHT fibroblasts, Gli luciferase reporter luminescence; hit rate 0.74% among 340,000;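 active = inhibition above about 55%, limit read from the data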
SRC2 inh: human SRC2 (NCOA2) inhibition; Q15596; HEK293 GAL4-SRC2 luciferase reporter, luminescence; inhibition, % at 9 µM; hit rate 0.17% among 370,000;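 active = inhibition above the mean inhibition of all tested compounds plus 3 SD, set per campaign, cut at about 52% in these data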
Hits are given with their value; i = inactive; nt = no result given. In the library only some 0.83% were active in any assay of this set; here they are far more common.

SMILES	LRH-1 inv ag	NCOA3 inh	SRC1 inh	Gli-Sufu block	SRC2 inh
CCCCn1c(CCl)nc2cc(S(=O)(=O)N3CCOCC3)ccc21	i	i	i	i	63.1
Fc1ccccc1-c1n[nH]c(=S)n1N=Cc1ccc(OCc2ccccc2)cc1	nt	nt	nt	nt	i
O=S(=O)(c1ccccc1F)N1CCC(c2nc3ccccc3o2)CC1	nt	nt	nt	nt	i
O=C(N/N=C/c1c(O)ccc2ccccc12)C(=O)N1CCCC1	i	i	i	nt	i
Oc1ccc(Nc2nc(N3CCCC3)c3ccccc3n2)cc1	i	i	i	57.9	i
CCc1ccc(Nc2n[n+](-c3ccccc3)c(-c3cccc(C)c3)s2)cc1	i	i	i	69.9	i
Cc1cc(C(=O)Nc2ccc(Cl)cc2)c(C)n1-c1ccccc1	82.8	86.2	85.0	69.5	75.6
Cc1ccc(/C=C/c2ccc(N(C)C)cc2)[n+](C)c1	i	i	i	84.7	i
CCCCc1c(O)c2ccccc2n(CCCC)c1=O	i	i	i	i	i
O=C(Nc1ccccc1C(F)(F)F)OCCN1C(=O)CCC12CCC(c1ccccc1)CC2 (stereo not drawn)	nt	nt	nt	nt	i
Cc1cc([N+](=O)[O-])nn1CCCC(=O)Nc1ccc(Cl)cc1Cl	i	i	62.1	i	i
CCC(NC(=O)c1ccc2c(c1)c(C)c(C)n2Cc1ccc(-c2ccccc2C#N)cc1)c1ccccc1 (stereo not drawn)	nt	nt	nt	nt	i
COc1cccc(/C=C/C(=O)OCC(=O)N2CCCC2)c1OC	i	86.0	i	i	i
CCCCOCCCNC(=O)C[C@@H]1C(=O)N2CCCC3=C2[C@@]1(C(=O)OC)CCCC3	nt	nt	nt	nt	i
CC(=O)CC[C@@H]1CC[C@]2(CCCN(S(=O)(=O)C3CCCCC3)C2)O1	nt	nt	nt	nt	i
Oc1[nH]c2ccccc2c1N=NC(=S)N1CCOCC1	i	i	i	63.1	nt
CCC1Sc2ccc(S(=O)(=O)CCC(=O)NCc3ccc(C)o3)cc2NC1=O (stereo not drawn)	i	i	i	i	i
COc1ccc2c(n1)Sc1nc3ccccc3nc1N2	i	i	i	i	64.7
O=C1C=CC(=C(c2ccc(O)cc2)c2ccc(O)cc2)C=C1	81.2	i	i	i	i
N#Cc1cc2c(nc1SC1CC(=O)N(c3ccccc3)C1=O)CCC2 (stereo not drawn)	i	77.4	i	i	nt
O=C(C=Cc1ccccc1)c1c[nH]c2ccccc2c1=O	i	i	i	i	i
COC(=O)[C@]12C[C@H](CC(=O)NCc3cccs3)C(=O)N(CCc3ccc(OC)c(OC)c3)C1=C[C@H](COCc1ccccc1)O[C@@H]2C	nt	nt	nt	nt	i
CNc1nc(SCC(=O)Nc2ccc(Cl)c(Cl)c2)nc(N2CCOCC2)n1	i	i	i	i	i
CC(C)(C)N(NC(=O)Nc1ccc(Cl)c(Cl)c1)C(=O)c1ccccc1	i	i	i	i	i
CCN(CC)c1ccc(/C=C/c2ccc3ccc(OC)cc3[n+]2CC)cc1	73.7	i	i	84.3	i
SMILES	LRH-1 inv ag	NCOA3 inh	SRC1 inh	Gli-Sufu block	SRC2 inh
CS/C(=C\[N+](=O)[O-])Nc1ccc(OC(F)(F)F)cc1	79.7	i	i	i	i
CCCC(=O)N1CCN(c2ccc(NC(=O)c3cc4ccccc4o3)cc2Cl)CC1	i	75.7	i	i	i
COc1cccc2c1C(CO)N1C(C#N)C3CC(C(=O)O)C(C1C2)N3C (stereo not drawn)	101.5	85.7	86.7	i	54.9
CCN1C(C(=O)Nc2cc(C)on2)=C(O)c2ccccc2S1(=O)=O	i	i	i	i	i
C#CCN1CC(N2CCN(CCO)CC2)CS1(=O)=O (stereo not drawn)	nt	nt	nt	nt	i
CC(C)CNc1cccc2c1S(=O)(=O)N(Cc1cn(Cc3ccc(F)cc3)nn1)Cc1ccccc1O2	nt	nt	nt	nt	i
CN(C(=O)CCn1nnc(-c2cccs2)n1)C1CCCCC1	nt	nt	nt	nt	i
O=c1[nH]c(=O)n(C2C[C@H](O)[C@@H](CO)O2)cc1C(F)(F)F (stereo partly drawn)	i	72.5	74.6	i	i
COC(=O)c1ccc(Cn2ccc3ccc(-c4ccc5ccn(C(=O)c6cccc(OC)c6)c5c4)cc32)cc1	nt	nt	nt	nt	i
C/C(=N\NC(=O)c1cc2ccccc2cc1O)c1ccccn1	i	i	i	90	i
Oc1c(CN2CCOCC2)cc(COCc2ccccc2)c2cccnc12	i	i	i	61.3	i
CCOc1ccc(CNC(=O)CCCn2ccc3cc(S(=O)(=O)N4CCCC4)ccc32)cc1	i	i	i	i	i
C[n+]1c2n(c3ccccc31)N=C(c1cc(C(C)(C)C)c(O)c(C(C)(C)C)c1)CS2	79.4	i	i	88.8	i
COC1=CC(=O)c2nc(Cl)ccc2C1=O	76	i	64	nt	i
CCCCNC(=O)C[C@@H]1C(=O)N(Cc2ccc(OC)cc2)/C2=C/CCCCC[C@@]21C(=O)OCC	nt	nt	nt	nt	i
OC[C@H]1O[C@@H](n2cnc3c(NCc4ccco4)ncnc32)[C@H](O)[C@@H]1O	i	i	i	i	i
Nc1nc(F)nc2c1ncn2[C@@H]1O[C@H](CO)[C@@H](O)[C@H]1O	102	92	88	71	69
O=C(O)c1ccc(N/N=C/c2ccc3c(c2)OCO3)cc1	i	i	i	i	56.5
CC(COc1ccc(F)cc1)CN1CCC(C(O)(c2ccccc2)c2ccccc2)CC1 (stereo not drawn)	nt	nt	nt	nt	i
CCCCCC[n+]1ccccc1/C=C/c1ccc(N(C)C)cc1	98.4	82.2	71.5	nt	i
O=C(NC1=NCCS1)C1COc2ccccc2O1 (stereo not drawn)	i	i	i	i	57
O=C(NCCc1c[nH]c2ccccc12)c1ccc([N+](=O)[O-])o1	i	i	i	nt	52.2
COc1cccc(N2CCN(c3ncnc4c3cnn4-c3ccc(C)cc3C)CC2)c1	i	78.7	i	i	69.3
Cc1ccc(NC(=O)c2cc(C)n(-c3ccccc3)c2C)cc1	i	65.8	64.9	i	55.5
Cn1c(/C=C/c2ccc(Cl)cc2)c([N+](=O)[O-])c(=O)n(C)c1=O	i	61.8	i	i	i
SMILES	LRH-1 inv ag	NCOA3 inh	SRC1 inh	Gli-Sufu block	SRC2 inh
O=C(COC(=O)c1ccc[nH]c1=O)Nc1ccc(N2CCCCC2)cc1	i	i	i	i	87.4
Oc1[nH]c2ccc(Br)cc2c1N=NC(=S)N1CCOCC1	i	i	i	85.9	i
CC(=NNC(=S)Nc1ccccc1Cl)c1ccccn1	74	63	66	93	i
c1ccc(Cn2c(SC3CCCCC3)nnc2-c2cccnc2)cc1	nt	nt	nt	nt	i
CC(=O)Nc1ccccc1OCC(=O)c1cc(C)n(Cc2cccs2)c1C	i	i	i	79.4	i
Fc1ccccc1CNc1ncnc2sccc12	i	i	i	i	i
C#CCCN([C@@H](CC(C)C)C(=O)OC)S(=O)(=O)c1ccccc1Br	nt	nt	nt	nt	i
Cc1[nH]c2ccccc2c(=O)c1C(=O)/C=C/c1ccccc1	i	72.2	64.1	i	65.2
